Assay [1] has as its system Human papillomavirus type 1a protein E7 (residues 44-93). The experiment in a line: HPV1a E7 fragment binders on microarrays, primary screen, biochemical, small-molecule microarray, residues 44-93, 635 nm fluorescence (AID 1108).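 Also: E7 fragment applied at 1 µg/mL in TBST for 1 h at 4 C; score combines spot fluorescence with its signal to noise ratio.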 The settings on record: small-molecule microarray binding, fluorescence 635 nm; higher = more signal.
Assay [2] can be described thus: modulators of HCV replicon luciferase signal, primary screen, HCV replication inhibitor project, Huh7 cells, luciferase reporter (AID 1109).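 Also: huh7 hepatoma cells harbouring a luciferase neomycin HCV replicon reporter; luciferase luminescence as measure of HCV replicon replication; test concentration not given here.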 The following applies: 48 h, higher = more signal. In general terms: In antiviral work, replicon cells carry a viral genome segment that copies itself.
In assay [3] the target is Left-right determination factor 2 (Homo sapiens) (UniProt O00292). The assay is described as follows: LEFTY2 binders on small-molecule microarrays, primary screen, biochemical, small-molecule microarray, 635 nm fluorescence scan (AID 1110). The following applies: LEFTY2 binding, higher = more signal.
Assay [4] addresses Calmodulin-1 (Homo sapiens) (UniProt P0DP23). The experiment in a line: CALM1 binders on microarrays, EGTA buffer, profiling panel, biochemical, small-molecule microarray, Cy5-labelled CALM1 (AID 1111).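 Also: labelled calmodulin applied in Tris saline Tween buffer holding calcium plus EGTA and DTT.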 The settings on record: Cy5-CALM1 binding fluorescence, higher = more signal.
Assay [5] has the same target. The assay is described as follows: calcium-bound CALM1 binders on microarrays, profiling panel, artefact control for SMM control-protein annotation, biochemical, small-molecule microarray, Cy5-labelled CALM1, plus calcium (AID 1112).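 Also: score merges spot fluorescence with signal to noise from triplicate slides.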 The settings on record: Cy5-CALM1 binding fluorescence, higher = more signal.
The nature of assay [6]: small-molecule microarray binders of probe aWnt5a, primary screen, biochemical, biotinylated probe, 635/667 nm fluorescence (AID 1113).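 Also: score merges 667 nm fluorescence intensity with signal-to-noise per printed feature.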 The settings on record: higher = more signal.
Assay [7] in a line: small-molecule microarray binders of probe aShh, primary screen, biochemical, biotinylated probe, 635/667 nm fluorescence (AID 1114).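 Also: probe is biotin-labelled aShh protein from a stem cell growth factor screen; measures binding of labelled protein to compounds printed on the slide; score merges feature fluorescence at 667 nm with signal-to-noise.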 The following applies: higher = more signal.
Assay [8] in a line: small-molecule microarray binders of probe aNog, primary screen, biochemical, biotinylated probe, 635/667 nm fluorescence (AID 1115).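 Also: probe is biotinylated aNog protein used at 0.15 µg/mL for 1 h at 4 C; z-score combines 667 nm fluorescence of each spot with its signal to noise.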 The settings on record: higher = more signal.
For assay [9], the target named is Torsin-1A-interacting protein 1 (Homo sapiens) (UniProt Q5JTV8). The experiment in a line: LAP1 binders from COS7 cell lysate, primary screen, small-molecule microarray, 635/667 nm fluorescence (AID 1116). The following applies: COS7-hLAP1 lysate binding, 635 nm fluorescence, higher = more signal.
Assay [10] addresses Alpha-bungarotoxin (Bungarus multicinctus) (UniProt P60615). The experiment in a line: alpha-bungarotoxin binders on microarray, profiling panel, artefact control for SMM control protein annotation, biochemical, small-molecule microarray, Alexa647 label, 635/667 nm fluorescence (AID 1117). The settings on record: alpha-BTX-A647 binding fluorescence, higher = more signal.

The structures appear in SMILES notation.

Sequence of Torsin-1A-interacting protein 1 (Homo sapiens) (Q5JTV8 whole entry, looked up): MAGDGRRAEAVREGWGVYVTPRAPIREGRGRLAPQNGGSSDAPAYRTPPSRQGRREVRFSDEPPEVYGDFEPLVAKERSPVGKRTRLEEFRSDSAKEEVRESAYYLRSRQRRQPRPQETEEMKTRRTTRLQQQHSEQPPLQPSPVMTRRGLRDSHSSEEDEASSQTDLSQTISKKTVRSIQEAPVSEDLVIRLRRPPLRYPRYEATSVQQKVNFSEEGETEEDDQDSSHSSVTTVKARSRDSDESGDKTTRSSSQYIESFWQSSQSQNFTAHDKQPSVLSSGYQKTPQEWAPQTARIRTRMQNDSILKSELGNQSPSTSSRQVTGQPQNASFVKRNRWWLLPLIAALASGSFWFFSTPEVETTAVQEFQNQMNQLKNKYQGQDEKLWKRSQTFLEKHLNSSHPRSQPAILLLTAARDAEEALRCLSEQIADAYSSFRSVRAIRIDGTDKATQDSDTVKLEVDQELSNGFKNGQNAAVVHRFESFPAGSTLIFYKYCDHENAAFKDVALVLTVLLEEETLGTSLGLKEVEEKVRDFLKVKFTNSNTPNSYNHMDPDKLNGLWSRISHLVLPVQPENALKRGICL
Sequence of Left-right determination factor 2 (Homo sapiens) (O00292 whole entry, looked up): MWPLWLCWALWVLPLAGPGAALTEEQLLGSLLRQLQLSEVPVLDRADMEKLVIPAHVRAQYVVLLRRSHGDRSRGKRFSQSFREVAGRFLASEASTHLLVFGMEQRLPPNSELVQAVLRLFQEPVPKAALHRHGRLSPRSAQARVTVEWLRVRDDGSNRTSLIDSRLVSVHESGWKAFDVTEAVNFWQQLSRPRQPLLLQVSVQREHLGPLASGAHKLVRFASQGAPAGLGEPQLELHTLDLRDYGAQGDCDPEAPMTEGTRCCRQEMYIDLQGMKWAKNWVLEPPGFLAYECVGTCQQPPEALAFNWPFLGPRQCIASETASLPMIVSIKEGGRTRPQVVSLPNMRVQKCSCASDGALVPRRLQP
Sequence of Alpha-bungarotoxin (Bungarus multicinctus) (P60615 whole entry, looked up): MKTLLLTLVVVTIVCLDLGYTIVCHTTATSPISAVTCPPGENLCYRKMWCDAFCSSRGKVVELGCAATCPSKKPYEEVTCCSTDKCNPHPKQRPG

As to `[N-]=[N+]=NCc1ccccc1C[C@]1(C(=O)NCc2ccccc2)N=C(c2ccc(OCCCO)cc2)O[C@H]1c1ccccc1CN=[N+]=[N-]`, the composite z-score in assay [1] is 1.42; in assay [3], -0.578; in [4], 1.36; in assay [5], 0.533; in [6], 0.0474; in assay [7], 0.338. Further, the composite z-score in assay [8] was -0.0439; in assay [9], 1.9; in assay [10], 1.87. In addition, the z-score in assay [2] is -2.3.
With `C=CCOC(=O)[C@H]1[C@@H]2C(=O)O[C@@H](c3ccccc3)[C@@H](c3ccccc3)N2[C@@H](c2ccc(OCCOC(=O)[C@@H]3C[C@@H]4C(=O)N[C@@H](CC(C)C)C(=O)N4[C@@H]3c3ccc(O)cc3)cc2)[C@]12C(=O)Nc1ccc(I)cc12`, the composite z-score is 1.37 in [1]; 0.835 in assay [3]; 1.81 in assay [4]; 0.303 in assay [5]; 0.0095 in assay [6]; -0.0553 in assay [7]. The composite z-score came to 0.287 in assay [8], 1.47 in assay [9] and 0.912 in assay [10]. Besides, the z-score in assay [2] was -1.16.
Turning to `C=CCC(OC(C)=O)[C@@H]1[C@@H](N(Cc2cc3ccccc3o2)C(=O)Cc2ccc(OC)cc2)c2cc(OCCCO)ccc2N1C(=O)Cc1ccc2ccccc2c1` (stereo not given in full), the composite z-score in assay [1] is -0.687; in assay [3], -0.487; in [4] it was -0.197; in assay [5] it was 0.191; in assay [6], -0.0704; in assay [7], 0.0815. Besides, the figures for the composite z-score in assay [8], in [9] and in [10] were -0.0642, 0.475 and 0.615, respectively. This compound came in with a z-score in [2] of -0.739.
Regarding `CC=CC(O)C1C=CC2C(=O)N(C)C(=O)C2N1NC(=O)OC(C)(C)C` (stereo not given), the composite z-score in assay [1] was -1.08; in assay [3], 0.478; in assay [4], 0.127; in assay [5], -0.516; in assay [6], -0.101; in assay [7], -0.206. For the same compound, the composite z-score was -0.135 in assay [8], 0.512 in assay [9] and 0.277 in [10]. In assay [2], the z-score amounted to 0.381.
With `COc1ccc([Si](C)(C)[C@@H]2[C@@H](CC(=O)N(CCO)Cc3ccccc3)O[C@]3(C(=O)N(Cc4ccc(N5CCC5=O)cc4)c4ccccc43)[C@H]2C)cc1`, the composite z-score in [1] is -0.382; in assay [3], 1.14; in assay [4], 0.086; in assay [5], 0.734; in [6] it was -0.176; in assay [7], 0.0898. The composite z-score in assay [8] was -0.194; in assay [9], 0.357; in [10] it was 0.295. Besides, the z-score in [2] is -4.13.
For the compound `CCCC=C(CCC)[C@@H](NC(=O)c1ccco1)c1ccc(C(=O)OC)cc1`, the composite z-score in [1] turned out to be 1.43; in assay [3], 0.177; in assay [4], 1.37; in assay [5] it was 1.27; in assay [6] it was 0.117; in [7] it was 0.202. Also, the figures for the composite z-score in [8], in assay [9] and in [10] were 1.69, 1.02 and 1.38, respectively. The z-score in [2] is -2.72.
As to `CCCCC=C[C@@H](NC(=O)c1ccc(C(F)(F)F)cc1)c1ccccc1`, the composite z-score was -0.297 in assay [1]; -0.636 in assay [3]; -0.0968 in [4]; 0.382 in assay [5]; -0.134 in assay [6]; 0.0022 in assay [7]. Also, the composite z-score in assay [8] is 0.278; in [9], -0.946; in assay [10] it was -1.07. This compound also showed a z-score in assay [2] of -0.887.
As for `O=C1OCCC=C[C@H]2OC34C=CCN(c5ccc(Cl)cc5)C(=O)[C@H]3N(CCO)C(=O)[C@@H]4C12` (stereo not given in full), the composite z-score in [1] is -0.646; in [3], -1.34; in [4], -0.585; in [5], -0.1; in assay [6] it was -0.239; in assay [7] it was -0.262. For the same compound, the composite z-score is -0.274 in assay [8], -0.855 in assay [9] and -0.957 in [10]. The same compound returned a z-score in assay [2] of 0.318.
In the case of `CO[C@H]1O[C@H](CO)[C@@H](OC(=O)Nc2ccc(C(F)(F)F)cc2)[C@H](OC(=O)Nc2ccccc2-c2ccccc2)[C@H]1OC(=O)Nc1ccccc1-c1ccccc1`, the composite z-score in assay [1] is 1.47; in assay [3] it was 0.24; in assay [4] it was 1.59; in assay [5] it was -0.135; in [6] it was -0.0445; in [7], 0.0121. For the same compound, the composite z-score is -0.136 in [8], 0.731 in [9] and 1.36 in assay [10]. This compound registered a z-score in [2] of -3.83.
As for `COc1ccc(CC[C@H](O)c2cccc(OCC(=O)OC(C)(C)C)c2)cc1`, the composite z-score was 1.38 in assay [1]; 0.461 in [3]; 0.829 in [4]; -0.271 in assay [5]; 0.0181 in assay [6]; 0.167 in [7]. Besides, the composite z-score in assay [8] was -0.216; in [9], 1.27; in assay [10], 0.737. Besides, the z-score in assay [2] is -1.12.
As for `O=c1cccc(-c2ccccc2C(F)(F)F)o1`, the composite z-score in [1] was -0.438; in assay [3], -0.747; in [4] it was -0.294; in [5], 0.243; in assay [6], 0.421; in assay [7] it was 0.417. Also, the composite z-score is 1.08 in assay [8], -0.211 in [9] and -0.678 in [10]. For the same compound, the z-score in assay [2] was -0.445.
`COCCOC(=O)N1C(=O)[C@@]2(c3cc(C#CCC(C(=O)OC)C(=O)OC)ccc31)[C@H](C(=O)N1CCCCCCC1)[C@H]1C(=O)O[C@H](c3ccccc3)[C@H](c3ccccc3)N1[C@@H]2c1ccccc1OCCO`: the composite z-score in [1] was 1.32; in assay [3], 1.09; in assay [4], 2.56; in assay [5], 1.63; in assay [6], 0.931; in assay [7], 2.96. Further, the composite z-score in assay [8] is 3.14; in assay [9], 3.82; in [10], 2.51. This compound also displayed a z-score in assay [2] of -2.25.
Regarding `COC(=O)[C@@]1(Cc2ccc(F)cc2)[C@H]2c3cc(C(=O)N(C)C)n(CCO)c3C[C@H]2CN1C(=O)c1ccccc1`, the composite z-score in assay [1] is -0.0095; in [3], -0.388; in [4], 0.987; in assay [5], 0.322; in [6] it was -0.0271; in assay [7] it was 0.494. Moreover, the values for the composite z-score in assay [8], in assay [9] and in assay [10] were 1.33, 1.47 and -0.148, respectively. The compound also displayed a z-score in assay [2] of -0.896.
